The list is not random: actives were taken first. Their share in the collection is about 1.6%.
Mito fusion yeast = blocks mitochondrial division or promotes mitochondrial fusion; S. cerevisiae fusion-defective mutant growth rescue, CellTiterGlo 48 h; Potency, µM (doses to about 46.1 µM), for the others: at the highest dose growth rescue (activation), most hits filed as activators; 320,000 tested, 0.23% active; AID 485298; further: % of control where 0% means no effect; nearly all actives have a fitted effect of over 45% in size
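S. cerevisiae fusion-defective temperature-sensitive mutants (e.g. fzo1-1, mgm1-5) grown 48 h at 37C in YPEG (ethanol/glycerol non-fermentable) medium with 23 nl compound per well; growth rescue read as CellTiterGlo luminescence.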
gsp antag = antagonists of gsp mutant (McCune-Albright syndrome). gsp-mutant cells, cAMP HTRF, 30 min. Potency, µM (highest dose often 76.9 µM), for inactives: at the highest dose activity change, negative = inhibition, usual class: inhibitors. 340,000 tested, 0.4% active; calls by dose curve; cell line not stated here;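 further: intracellular cAMP measured with PDE inhibitor Ro 20-1724 present during compound exposure; on the % scale 0 is the no-effect control and ±100 the full control effect; nearly all actives have a fitted effect of over 65% in size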
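Cells, 2000/well, grown 16–24 h in DMEM 10% FBS with 0.5 mg/ml G418, then compounds plus […] (300 uM addition stock), 30 min at 37C. cAMP read by HTRF (cAMP-d2 and anti-cAMP antibody-K in lysis buffer) after 30 min RT.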
FUS yeast rescue = suppressors of FUS proteinopathy in yeast; 390,000 tested, 0.24% active; S. cerevisiae FUS-expressing, growth rescue, OD600, 24 h; Potency, µM (highest dose often 76.6 µM), hits mostly activators;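 further: plate controls were DMSO vehicle for no effect and reference control for full effect; nearly all actives have a fitted effect of over 55% in size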
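FUS-expressing yeast, raffinose-pregrown, induced in 2% galactose minimal medium at OD 0.005; compounds in a dilution series, 24hr at 30C. Growth restoration read as absorbance at 600 nm. CP55940 positive control, DMSO negative.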
gsp ag = activates gsp, the McCune-Albright syndrome mutation; gsp mutant cells, cAMP HTRF, 30 min; Potency, µM (top dose mostly 76.9 µM), inactives show top-dose activation (cAMP increase), hits mostly activators; 340,000 tested, 0.13% active; active means well fitted activation curve with a large enough effect; inconclusive means small, poorly fitted or top-dose-only effect, or another doubt; inactive means no such curve, though single readings can be large or run the other way; cell line not stated here;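 further: phosphodiesterase inhibitor Ro 20-1724 added with compounds to block cAMP breakdown; nearly all actives have a fitted effect of over 60% in size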
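Cells in DMEM/10% FBS with G418 were pretreated with compounds in DMSO plus […] (300 uM stock) for 30 min at 37C. cAMP was measured by HTRF (cAMP-d2 plus anti-cAMP antibody-K) after 30 min at room temperature.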
12-LOX inh = inhibitors of human 12S-lipoxygenase ALOX12; purified 12hLO, xylenol orange hydroperoxide absorbance; Potency, µM (titrated, usually from 108 µM), without a hit: top-dose activity change, negative = inhibition, hits mostly inhibitors; 580,000 tested, 1.1% active; further: on the % scale 0 is the no-effect control and ±100 the full control effect
Target sequence (P18054 whole entry, looked up): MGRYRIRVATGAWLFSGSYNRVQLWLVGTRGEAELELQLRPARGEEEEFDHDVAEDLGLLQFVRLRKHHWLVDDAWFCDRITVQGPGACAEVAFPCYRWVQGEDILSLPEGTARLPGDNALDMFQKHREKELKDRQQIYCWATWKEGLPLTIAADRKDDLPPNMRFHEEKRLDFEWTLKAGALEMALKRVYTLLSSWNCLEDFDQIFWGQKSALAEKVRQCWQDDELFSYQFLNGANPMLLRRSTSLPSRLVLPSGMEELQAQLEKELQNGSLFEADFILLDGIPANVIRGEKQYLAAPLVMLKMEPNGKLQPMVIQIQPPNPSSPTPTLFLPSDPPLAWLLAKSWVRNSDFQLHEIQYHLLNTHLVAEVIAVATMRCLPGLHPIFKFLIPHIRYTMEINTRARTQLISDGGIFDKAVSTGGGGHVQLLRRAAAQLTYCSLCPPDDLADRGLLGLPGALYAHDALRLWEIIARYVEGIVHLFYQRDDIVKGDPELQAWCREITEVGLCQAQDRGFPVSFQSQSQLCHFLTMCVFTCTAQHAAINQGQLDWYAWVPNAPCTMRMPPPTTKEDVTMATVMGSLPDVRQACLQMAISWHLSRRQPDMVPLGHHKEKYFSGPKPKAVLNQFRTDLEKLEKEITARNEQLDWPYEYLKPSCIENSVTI
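Hydroperoxide product was detected by ferrous iron/xylenol orange as the 573 to 405 nm absorbance ratio. Arachidonic acid at 40 uM (final) was turned over for 30 min at room temperature by 150 nM human 12hLO, pH 7.0 Hepes buffer, after 15 min compound preincubation.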
Numbers without * were called inactive; i = inactive; ? = inconclusive; . = not tested or not shown; [ ] = another dose, or the depositor's remark. Unless noted, the call rests on the fitted dose curve; in most records, active means well fitted curve in the direction sought with a large enough effect; inconclusive means small, poorly fitted or top-dose-only effect, or another doubt; inactive means no such curve, though single readings can be large; an effect the other way counts as inactive or inconclusive. Potency means the concentration at half of the fitted maximal effect.

SMILES	Mito fusion yeast	gsp antag	FUS yeast rescue	gsp ag	12-LOX inh
CCCC1=NN(c2ccc([N+](=O)[O-])cc2)C(=O)/C1=C\N(C)C	-3%	-11%	.	3%	45µM*
CCSc1nc2c([nH]1)c(=O)n(C)c(=S)n2C	.	-3%	i	3%	10µM*
O=C1CC(SC(=S)C2CCCC2=O)C(=O)N1 (configuration not stated)	.	.	i	-3%	22µM*
CN(C)CC1CCC/C(=C\c2ccc(OC(=O)c3ccc(Cl)cc3)cc2)C1=O (configuration not stated)	.	7%	.	6%	25µM*
Oc1ccc(/C=N/n2c(-c3ccccc3)n[nH]c2=S)cc1Br	2%	?	i	13%	32µM*
O=C(CN1CCCC1c1ccc(F)cc1)Nc1ccc(F)c(F)c1 (configuration not stated)	.	.	.	.	-12%
CCCCNc1nc(-c2cc(C)n(NC(=O)c3n[nH]c(=O)c4ccccc34)c2C)cs1	.	.	.	.	-19%
O=C(Cc1cccc(C(F)(F)F)c1)Nc1ccccc1	3%	1%	i	12%[15.4 µM]	-41%
O=[N+]([O-])c1cccc(C=NNc2ccccc2)c1	.	-21%	i	8%[15.4 µM]	45µM*
COCC(=O)NC[C@@H]1C=C(C)[C@H](Cc2nc3ccc(C)cc3[nH]2)C[C@H]1C(C)C	.	.	.	.	71%[176 µM]
CCCCN=Cc1c(C)[nH]n(-c2ccccc2)c1=S	-9%	-1%	i	-18%	22µM*
CN(Cc1ccc(F)cc1)c1cc(C(=O)N2CCOCC2)c2ccccc2n1	.	.	.	.	26%
CCc1cccc2c(C(=O)O)c[nH]c12	.	.	.	.	-1%
Fc1ccc(OCc2nnc3sc(COc4ccc(Cl)cc4)nn23)cc1	.	.	.	.	0%
CSc1cccc(NC(=O)/C=C/c2cccs2)c1	.	.	.	.	-26%
CCN(CC)CCOC(=O)c1ccc(N/C=C(/C#N)c2nc(-c3ccc(OC)cc3)cs2)cc1	-1%	5%	i	6%[15.4 µM]	?
COc1cc(NC(=S)Nc2ccccn2)cc(OC)c1	6%	-14%	i	-28%	32µM*
O=C(/C=C/c1ccco1)OCC(=O)c1ccccc1	.	.	.	.	-57%
CC(C)[C@H](NS(=O)(=O)c1ccccc1)C(=O)OCC(=O)N1N=C(c2ccc(Cl)cc2)CC1c1ccco1 (some centres not stated)	28%	9%	?	0%	40µM*
O=C(NC(=S)Nc1ccc(S(=O)(=O)Nc2nccs2)cc1)c1ccc(F)c(F)c1	-6%	-21%	i	-8%[15.4 µM]	10µM*
Cc1oc(-c2ccccc2)nc1CC(=O)Nc1cc(F)ccc1F	.	.	.	.	-6%
CCc1noc(-c2cccn3c(CNC(=O)c4cccc(F)c4)nnc23)n1	.	.	.	.	59%
CCO[C@H]1CN(C2CCN(c3ccc(C)c(Cl)c3)CC2)C[C@@H]1O	.	.	.	.	0%
COc1ccc(CNC(=O)COC(=O)c2cc(-c3ccco3)nc3ccccc23)cc1	2%	.	.	.	.
CCc1cccc(NC(=O)COC(=O)c2cc(C)nc3ccccc23)c1	.	.	.	.	-7%
SMILES	Mito fusion yeast	gsp antag	FUS yeast rescue	gsp ag	12-LOX inh
O=C(CCc1nc2ccccc2c(=O)[nH]1)N1CCN(C/C=C/c2ccccc2)CC1	-1%	22µM*	i	3%	-2%
CN(C)CCNc1ccc2ncn3c4ccc(O)cc4c(=O)c1c23	.	?	.	14µM*	?
COc1ccc(S(=O)(=O)NC(C)(C)C)cc1-c1nnc2c3ccccc3c(C)nn12	-2%	22%	i	?	-18%
Cn1c(=O)c([N+](=O)[O-])c(Cl)c2ccccc21	-24%	28µM*	i	-2%[15.4 µM]	0%
COc1cc(/C=N/n2c(-c3ccccc3)n[nH]c2=S)ccc1O	6%	-28%	i	12%	?
CN(C)S(=O)(=O)N1CCC(Oc2cccc(C(=O)NC3CCCCC3)c2)CC1	2%	?	i	8%	14%
CC(C)(C)N/N=C/c1cc(Cl)cc([N+](=O)[O-])c1O	25%	-7%	.	?	16µM*
Cc1ccncc1-c1c(C)nn2c1N(C(=O)Cc1ccc(Cl)cc1)CCC2	.	.	.	.	-7%[176 µM]
COc1ccc(NC(=O)c2c[nH]n3c(=O)cc(C4CCN(C(=O)OC(C)(C)C)CC4)nc23)cc1Cl	2%	-16%	i	-73%	40µM*
Cc1cc(C)n2c(SCC(=O)N(C)C3CCCCC3)nnc2n1	5%	2%	i	-31%	-10%
C[C@H](O)CNC(=O)C(=O)Nc1ccc(C(F)(F)F)nc1	.	.	.	.	2%
C[N+](C)(C)CCN(Cc1ccc(Cl)cc1)c1ccccn1	-2%	3%	i	27%	16µM*
Cc1ccc2c(=O)c(-c3nc(-c4cccc(F)c4)no3)cn(CC(=O)NCc3ccco3)c2n1	.	.	.	.	10µM*
Cc1cc(C)cc(-c2nnc(SCc3ncc(-c4ccccc4)o3)o2)c1	.	.	.	.	-6%
C/C(=N\Nc1ccc(F)cc1F)c1ccccc1O	-11%	-13%	i	10%[15.4 µM]	?
CC(=O)Nc1cccc(NC(=S)NC(NC(=O)c2ccc(C)cc2)C(Cl)(Cl)Cl)c1 (configuration not stated)	.	.	.	.	-83%
COc1cccc(C(=O)C2CCCN(C(=O)CCc3scnc3C)C2)c1 (configuration not stated)	-3%	-7%	i	12%[15.4 µM]	9%
O=C1CN(C(=O)c2ccc(S(=O)(=O)N3CCCCC3)cc2)C(c2ccc(F)cc2)c2cc(Br)ccc2N1 (configuration not stated)	.	.	18µM*	.	1%
COc1ccc(Cl)c2sc(N(CCN(C)C)C(=O)CCS(=O)(=O)c3ccc(C)cc3)nc12	-1%	2%	i	2%[15.4 µM]	16µM*
Cc1cccc(NC(=O)CCCCCN2C(=O)[C@@H]3Cc4ccccc4CN3C2=O)c1	-2%	-16%	i	-7%	9%
CCCCOc1ccc(C#N)cc1OC	.	.	.	.	-20%
COc1cc2c(cc1NC(=O)CSc1nccn1C)oc1ccccc12	?	28µM*	i	2%	5%
Nc1nccnc1C(=O)Nc1ccc(OCc2ccccc2)cc1	.	.	.	.	10%
COc1cccc(N2CCN(Cc3nc(N)nc(Nc4ccccc4C)n3)CC2)c1	.	.	.	.	-1%
COc1ccc(C)cc1NC(=O)C(C)N1CCOCC1 (configuration not stated)	-1%	12%	i	-4%	11µM*
CC1=C(C(=O)OCc2ccccc2)C(c2ccc(C(C)(C)C)cc2)NC(=O)N1CCCCCC(=O)O (configuration not stated)	?	1%	?	7%	25µM*
Cc1ccc2c(c1)N(C(=O)CSc1nncn1C)C(C)(C)c1ssc(=S)c1-2	-6%	-7%	i	15%	35µM*
NS(=O)(=O)c1ccc(NC(=S)Nc2ccn(Cc3cccc4ccccc34)n2)cc1	-7%	-14%	i	-3%[15.4 µM]	22µM*
Cc1cc(/C=C(\C#N)C(=O)Nc2ccccc2)c(C)n1-c1ccc(C(=O)O)cc1	1%	?	i	-39%	?
CCCNc1c(NC(=O)c2cccc(C)c2)c(=O)oc2ccccc12	.	.	.	.	6%
